Data on nine compounds can be found in PubChem BioAssay (NCI).

Compounds without any hit were thinned out: in the full panel of roughly 83,000, 20% have a hit.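 Results are percent growth after 48 hours of single-concentration exposure. 100 means growth as in untreated cells, lower positive values show inhibition; negative values down to -100 show cell death.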 Values without a mark were called inactive. Active and inactive are the calls of the source. The calls were made as follows: active = growth percent below 10; inactive = the rest.

Some test systems named below: NCI-H23 lung; NCI-H226 lung; NCI-H322M lung; HOP-62 NSCLC; NCI-H460 lung; HOP-92 NSCLC; A549/ATCC NSCLC; COLO 205 colon; DU-145 prostate; K-562 leukemia; MALME-3M melanoma; MDA-MB-231 breast; RXF 393 renal; SF-268 CNS; SF-295 CNS; SF-539 CNS; UACC-257 melanoma; 786-0 renal; M14 melanoma; NCI-H522 lung.
What all share (test): NCI-60 one-dose screen, 48 h (100 = growth as untreated, 0 = no growth, -100 = all killed)
What all share (details): 10 µM

Regarding `COc1ncnc2c1cnn2C`, the growth in the experiment with NCI-H23 lung is 106%; in the experiment on NCI-H226 lung, 106%; in the experiment on NCI-H322M lung, 116%; in the experiment on HOP-62 NSCLC, 94.4%; in the experiment on NCI-H460 lung, 106%; in the experiment with HOP-92 NSCLC it was 99.9%. Besides, the growth with A549/ATCC NSCLC is 105%; in the experiment on COLO 205 colon, 104%; in the experiment on DU-145 prostate it was 111%; with K-562 leukemia, 115%; in the experiment with MALME-3M melanoma it was 126%; in the experiment with MDA-MB-231 breast, 100%. In addition, the growth with RXF 393 renal is 114%; in the experiment with SF-268 CNS, 101%; in the experiment with SF-295 CNS, 112%; with SF-539 CNS it was 96.8%; in the experiment with UACC-257 melanoma, 106%.
For the compound `N#CCCc1ccc(O)cc1`, the growth in the experiment on NCI-H23 lung is 117%; with NCI-H226 lung, 102%; in the experiment with NCI-H322M lung, 102%; in the experiment on HOP-62 NSCLC, 104%; in the experiment on NCI-H460 lung, 103%; with HOP-92 NSCLC, 108%. Further, the growth in the experiment with 786-0 renal was 104%; in the experiment with DU-145 prostate it was 117%; with K-562 leukemia, 100%; with MALME-3M melanoma, 108%; with MDA-MB-231 breast, 116%; in the experiment on RXF 393 renal it was 106%. For the same compound, the growth in the experiment with SF-268 CNS is 110%; with SF-295 CNS, 97.8%; in the experiment with SF-539 CNS, 99.4%; in the experiment with M14 melanoma it was 108%.
For the compound `O=[N+]([O-])c1ccc(-c2ncc(-c3ccc(Br)cc3)o2)cc1`, the growth with NCI-H23 lung was 93.7%; with NCI-H226 lung it was 107%; in the experiment on NCI-H322M lung, 110%; with HOP-62 NSCLC, 114%; in the experiment on NCI-H460 lung, 73.4%; in the experiment with NCI-H522 lung, -2.2% (active). Further, the growth was 30.5% with A549/ATCC NSCLC; 97.3% in the experiment on 786-0 renal; 134% in the experiment with COLO 205 colon; 112% in the experiment on DU-145 prostate; 97.3% in the experiment on K-562 leukemia; 125% in the experiment with MALME-3M melanoma. The growth in the experiment with MDA-MB-231 breast is 119%; in the experiment on RXF 393 renal it was 106%; with SF-268 CNS, 107%; with SF-295 CNS it was 98.3%; in the experiment with SF-539 CNS, 101%; with UACC-257 melanoma, 74.1%. In the experiment with M14 melanoma, the growth was 109%.
Consider `CCCCC/C=N/Nc1nc(C)cc(=O)[nH]1`, for which the growth in the experiment on NCI-H23 lung was 98.7%; in the experiment with NCI-H226 lung, 97.5%; in the experiment on NCI-H322M lung, 100%; in the experiment with HOP-62 NSCLC it was 117%; with NCI-H460 lung it was 107%; in the experiment with NCI-H522 lung, 112%. In addition, the growth is 86.8% in the experiment with A549/ATCC NSCLC; 102% with 786-0 renal; 121% in the experiment with COLO 205 colon; 114% in the experiment with DU-145 prostate; 105% with K-562 leukemia; 103% in the experiment on MALME-3M melanoma. The growth was 95.2% in the experiment with MDA-MB-231 breast; 105% in the experiment on RXF 393 renal; 107% with SF-268 CNS; 88.8% in the experiment on SF-295 CNS; 108% with SF-539 CNS; 93.1% in the experiment on UACC-257 melanoma. Moreover, the growth in the experiment on M14 melanoma was 106%.
`CC1NC(=O)NC1CCCCCC(=O)O` (stereo not drawn): the growth is 100% with NCI-H23 lung; 103% in the experiment on NCI-H226 lung; 132% with NCI-H322M lung; 104% in the experiment on HOP-62 NSCLC; 111% in the experiment on NCI-H460 lung; 72.9% in the experiment with HOP-92 NSCLC. For the same compound, the growth was 94.9% in the experiment with A549/ATCC NSCLC; 110% in the experiment on COLO 205 colon; 108% in the experiment on DU-145 prostate; 125% in the experiment on K-562 leukemia; 106% in the experiment with MALME-3M melanoma; 91.4% in the experiment with MDA-MB-231 breast. Further, the growth in the experiment with RXF 393 renal was 105%; in the experiment on SF-268 CNS it was 96.5%; in the experiment on SF-539 CNS it was 105%; with UACC-257 melanoma, 86.6%; with M14 melanoma it was 95%.
As for `CCc1ccc(/C(C#N)=C/C=C/c2ccccc2)cc1`, the growth is 33.4% with NCI-H23 lung; 67.3% in the experiment with NCI-H226 lung; 32.7% with NCI-H322M lung; 34.4% in the experiment on HOP-62 NSCLC; 13.7% in the experiment with NCI-H460 lung; -39.4% (active) in the experiment with NCI-H522 lung. Further, the growth is 28.7% with A549/ATCC NSCLC; 63.2% in the experiment with 786-0 renal; -15% (active) in the experiment with COLO 205 colon; 24.9% in the experiment on DU-145 prostate; 14.9% in the experiment with K-562 leukemia; 51.2% in the experiment with MALME-3M melanoma. Moreover, the growth was 63.2% in the experiment on MDA-MB-231 breast; 11.9% in the experiment on RXF 393 renal; 65.1% in the experiment on SF-268 CNS; 21.3% in the experiment on SF-295 CNS; 18.6% with SF-539 CNS; 31.5% with UACC-257 melanoma. The growth with M14 melanoma is 23.1%.
Regarding `N#CSc1cc(S(N)(=O)=O)ccc1N`, the growth with NCI-H23 lung was 104%; in the experiment with NCI-H226 lung, 108%; in the experiment with NCI-H322M lung it was 114%; with HOP-62 NSCLC it was 104%; in the experiment on NCI-H460 lung, 114%; with HOP-92 NSCLC, 135%. Moreover, the growth was 102% in the experiment with A549/ATCC NSCLC; 113% in the experiment on COLO 205 colon; 115% in the experiment with DU-145 prostate; 113% in the experiment on K-562 leukemia; 110% in the experiment on MALME-3M melanoma; 108% in the experiment on MDA-MB-231 breast. The growth was 119% in the experiment with RXF 393 renal; 108% in the experiment with SF-268 CNS; 120% in the experiment with SF-295 CNS; 102% in the experiment with SF-539 CNS; 107% with UACC-257 melanoma.
`CCCC(=O)c1cc(C)ccc1OC`: the growth was 108% in the experiment on NCI-H23 lung; 99.7% in the experiment with NCI-H226 lung; 126% in the experiment with NCI-H322M lung; 101% in the experiment on HOP-62 NSCLC; 106% in the experiment on NCI-H460 lung; 81.5% with HOP-92 NSCLC. The growth with A549/ATCC NSCLC was 111%; with COLO 205 colon it was 112%; with DU-145 prostate it was 119%; in the experiment with MALME-3M melanoma, 135%; in the experiment with MDA-MB-231 breast it was 93.8%; with RXF 393 renal, 109%. Further, the growth is 96% in the experiment with SF-268 CNS, 125% in the experiment on SF-295 CNS, 94.9% with SF-539 CNS and 112% in the experiment on UACC-257 melanoma.
`Cc1cc(C)c(CC(=O)O)c(C)c1`: the growth in the experiment with NCI-H23 lung was 100%; with NCI-H226 lung, 99.8%; with NCI-H322M lung it was 100%; in the experiment with HOP-62 NSCLC, 107%; in the experiment on NCI-H460 lung it was 105%; with HOP-92 NSCLC it was 90.5%. In addition, the growth in the experiment on A549/ATCC NSCLC is 104%; with COLO 205 colon, 108%; with DU-145 prostate, 101%; in the experiment on K-562 leukemia, 95.2%; in the experiment with MALME-3M melanoma, 97.8%; with MDA-MB-231 breast, 120%. Moreover, the growth is 123% in the experiment with RXF 393 renal; 98.6% in the experiment with SF-268 CNS; 102% with SF-295 CNS; 108% in the experiment with SF-539 CNS; 106% with UACC-257 melanoma; 98.9% in the experiment on M14 melanoma.
